This note sets out measurements from PubChem BioAssay (NCATS).

Experiment [1] has as its system HEK293. Put plainly: Cytotoxic Profiling of Annotated Libraries Using Quantitative High-Throughput Screening (AID 1296008). For max response: % is set by controls: 0 for no effect and ±100 for the full control effect. Note: nearly all actives have a fitted effect of over 60% in size. Note: potency is the fitted concentration of half-maximal effect. The conditions noted are these: Five cell lines viability, CellTiter-Glo ATP luminescence, 48-72 h; max response: active compounds read low. An outline of the steps:
(§1)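 Cells exposed to compounds for 48 or 72 hr at 37 degrees Celsius. Viability read as ATP-coupled luminescence with CellTiter-Glo after 10 min at room temperature.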

Experiment [2] concerns C33A. Put plainly: Primary qHTS to identify gynecologic anti-cancer compounds using libraries of approved drugs and bioactive compounds (AID 1345084). Note: nearly all actives have a fitted effect of over 55% in size. Note: potency is the fitted concentration of half-maximal effect. The conditions noted are these: Gynecologic cancer cell panel viability, ATPlite luminescence, 48 h; series mostly up to 57.5 µM. An outline of the steps:
(§2)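 Five-point cytotoxicity, 48 h drug exposure at 37 C, 5% CO2, on cells seeded 16 h beforehand. ATP content read by ATPlite luminescence.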
Background: Quantitative high-throughput screening tests each substance at several concentrations.

The test system of experiment [3] is CAOV3. The description is as above. The conditions noted are these: Gynecologic cancer cell panel viability, ATPlite luminescence, 48 h; series mostly up to 57.5 µM. The essentials:
as §2
Background: Cellular ATP, detected with luciferase, serves as a proxy for viable cell number.

Experiment [4] relates to CASKI. Described as above. The conditions noted are these: Gynecologic cancer cell panel viability, ATPlite luminescence, 48 h; series mostly up to 57.5 µM. The essentials: as §2
The test system of experiment [5] is HeLa. Described as above. The conditions noted are these: Gynecologic cancer cell panel viability, ATPlite luminescence, 48 h; series mostly up to 57.5 µM. An outline of the steps:
as §2

In experiment [6] the test system is JEG-3. The description is as above. The conditions noted are these: Gynecologic cancer cell panel viability, ATPlite luminescence, 48 h; series mostly up to 57.5 µM. An outline of the steps: as §2
The subject of experiment [7] is OV90. The description is as above. The conditions noted are these: Gynecologic cancer cell panel viability, ATPlite luminescence, 48 h; series mostly up to 57.5 µM. The essentials: as §2
Experiment [8] concerns PA-1. The experiment is described as above. The conditions noted are these: Gynecologic cancer cell panel viability, ATPlite luminescence, 48 h; series mostly up to 57.5 µM. An outline of the steps:
as §2

For experiment [9], the system named is Es-2. The experiment is described as above. The conditions noted are these: Gynecologic cancer cell panel viability, ATPlite luminescence, 48 h; series mostly up to 57.5 µM. An outline of the steps:
as §2

The test system of experiment [10] is Hek293T. The experiment is described as above. The conditions noted are these: Gynecologic cancer cell panel viability, ATPlite luminescence, 48 h, control line for the selectivity index; series mostly up to 57.5 µM. An outline of the steps:
as §2

Experiment [11] has as its system HaCat. Put plainly: Cytotoxic Profiling of Annotated Libraries Using Quantitative High-Throughput Screening (AID 1296008). For max response: % is set by controls: 0 for no effect and ±100 for the full control effect. Note: nearly all actives have a fitted effect of over 60% in size. Note: potency is the fitted concentration of half-maximal effect. The conditions noted are these: Five cell lines viability, CellTiter-Glo ATP luminescence, 48-72 h; max response: active compounds read low. An outline of the steps:
as §1

Experiment [12] has as its system KB-3-1. The experiment is described as above. The conditions noted are these: Five cell lines viability, CellTiter-Glo ATP luminescence, 48-72 h; max response: active compounds read low. The essentials: as §1
Experiment [13] concerns NIH3T3. Described as above. The conditions noted are these: Five cell lines viability, CellTiter-Glo ATP luminescence, 48-72 h; max response: active compounds read low. An outline of the steps:
as §1

In experiment [14] the test system is HACAT. Put plainly: qHTS assay to identify novel small-molecules to repurpose for Merkel cell carcinoma treatment (AID 1296009). Note: nearly all actives have a fitted effect of over 60% in size. The conditions noted are these: MCC and control cell lines, CellTiter-Glo viability, 72 h; at 44.8 µM (top of the series) unless noted. The essentials:
(§3)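 Cells were treated for 72 hr at 37 degree celsius with compounds in 8- or 11-point dose response. Viability was read by CellTiter-Glo luminescence, normalized to no-cell (cytotoxicity) and DMSO controls.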

Experiment [15] has as its system NIH3T3. The experiment is described as above. The conditions noted are these: MCC and control cell lines, CellTiter-Glo viability, 72 h; series mostly up to 44.8 µM. An outline of the steps: as §3

Results filed as inconclusive are left out. A number with no mark means an inactive call. Calls of active or inactive are those of the source. Calls come from the whole dose curve; as a rule, active = well fitted curve in the direction sought with a large enough effect; inconclusive = small, poorly fitted or top-dose-only effect, or another doubt; inactive = no such curve, though single readings can be large; an effect the other way counts as inactive or inconclusive.

Consider `C/C=C(/C)C(=O)O[C@H]1C=C(CO)C(=O)[C@H](OC(=O)/C(C)=C/CO)[C@H]1C(C)C`, for which the Potency in [1] is 3.6 µM (active); in experiment [2] it was 10 µM (active); in experiment [3], 11.2 µM (active).

For `C=C1CC(=O)C2OC2(C)CC2OC(=O)C(=C)C2C(O)C1OC(=O)/C(C)=C\C` (centres undefined), the Potency in experiment [1] was 6.4 µM (active). Further, the Potency result in [2], in experiment [3], in [4], in [5], in experiment [6] and in experiment [7] was “inactive” throughout. In experiment [8], the Potency entry was “inactive”.

As to `CC(OC1OCCN(Cc2n[nH]c(=O)[nH]2)C1c1ccc(F)cc1)c1cc(C(F)(F)F)cc(C(F)(F)F)c1` (centres undefined), in experiment [1], the Potency is 11.6 µM (active). For the same molecule, the Potency entry in experiment [2], in experiment [3], in experiment [4], in [9], in experiment [5] and in experiment [10] was “inactive” in each case. Moreover, the Potency result in experiment [6], in [7] and in experiment [8] was “inactive” in each case.

For the molecule `Cn1sc(=O)n(Cc2ccccc2)c1=O`, the Potency in experiment [1] is 6.51 µM (active). The Potency result in experiment [2], in experiment [4], in [9], in experiment [5], in experiment [7] and in experiment [8] was “inactive” each time.

As for `CC[C@@H](C)[C@@H]1OC2(C=C[C@H]1C)C[C@@H]1C[C@H](C/C=C(\C)[C@H](O[C@H]3C[C@H](OC)[C@H](O[C@H]4C[C@H](OC)[C@H](NC(C)=O)[C@H](C)O4)[C@H](C)O3)[C@H](C)/C=C/C=C3\CO[C@H]4[C@H](O)C(C)=C[C@@H](C(=O)O1)[C@@]34O)O2` (some centres undefined), the Potency in experiment [1] is 3.21 µM (active). The Potency entry in experiment [2], in experiment [3], in [4], in experiment [9] and in [7] was “inactive” throughout.

Regarding `Cc1[nH]c(/C=C2\C(=O)Nc3ccc(F)cc32)c(C)c1C(=O)NCCN1CCCC1`, in experiment [1], the Potency was 14.6 µM (active). Besides, the Potency result in experiment [2], in [4], in experiment [9], in [10], in experiment [6] and in experiment [7] was “inactive” in each case.

For `Cc1cc(-c2nc3cc(F)ccc3s2)ccc1NC(=O)[C@@H](N)CCCCN`, the Potency in experiment [1] was 14.6 µM (active); in experiment [2], 17.8 µM (active); in [3], 28.2 µM (active); in experiment [4] it was 14.1 µM (active); in [9] it was 15.8 µM (active); in [5], 14.1 µM (active). In addition, the Potency in experiment [10] is 12.6 µM (active); in experiment [6], 14.1 µM (active); in [7] it was 8.91 µM (active); in experiment [8], 10 µM (active).

Consider `CCC(C(C)O)n1ncn(-c2ccc(N3CCN(c4ccc(OCC5COC(Cn6cncn6)(c6ccc(F)cc6F)C5)cc4)CC3)cc2)c1=O` (centres undefined), for which, in [1], the Potency was 5.8 µM (active). Further, the Potency result in [2], in experiment [3], in [4], in [9], in experiment [5] and in experiment [6] was “inactive” throughout. Further, the Potency entry in [7] and in [8] was “inactive” in each case.

As to `CCN1CCN(Cc2ccc(C(=O)Nc3ccc(C)c(Oc4ccc5c(c4)CC(=O)N5)c3)cc2C(F)(F)F)CC1`, the Potency in experiment [1] is 13 µM (active). In addition, the Potency result in experiment [2], in experiment [3], in experiment [4], in experiment [9], in [5] and in [10] was “inactive” in each case. Further, the Potency entry in experiment [6] and in experiment [7] was “inactive” throughout.

Turning to `C[C@H](Oc1cc(-c2cnn(C3CCNCC3)c2)cnc1N)c1c(Cl)ccc(F)c1Cl`, the Potency in [1] was 9.2 µM (active). Besides, the Potency entry in experiment [2], in experiment [4], in [9], in [5], in experiment [10] and in [6] was “inactive” in each case.

As for `Nc1nc(OCc2cc(Br)cs2)c2[nH]cnc2n1`, the max response in experiment [11] is -1.07%; in [13], 2.13%. Besides, the result in [12] was inactive. Besides, the Potency entry in experiment [2], in experiment [3], in experiment [4], in experiment [9], in [5] and in experiment [10] was “inactive” each time. The Potency result in [6], in experiment [7] and in [8] was “inactive” in each case.

For the molecule `COC(=O)c1sccc1S(=O)(=O)Nc1ccc(Nc2ccccc2)cc1OC`, the call in [11] and in [14] was inactive. The max response is -21.5% in [12] and 1.31% in [13]. For the same molecule, the Potency result in experiment [2], in experiment [3], in experiment [4], in [9], in experiment [5] and in experiment [10] was “inactive” in each case. Besides, the Potency entry in experiment [6], in [7] and in experiment [8] was “inactive” throughout.

On to `O=C(Nc1cnc(Cl)nc1)c1ccc(F)c(F)c1`, for which the molecule was classed as inactive in experiment [11] and in [14]. The figures for the max response in experiment [12] and in experiment [13] were 3.36% and 1.41%, respectively. Besides, the Potency entry in experiment [2], in experiment [4], in experiment [9], in experiment [5], in experiment [10] and in experiment [6] was “inactive” in each case. For the same molecule, the Potency entry in experiment [7] and in experiment [8] was “inactive” throughout.

Take `C=C1C(=O)OC2CC3(C)C(O)C(=O)C=C(C)C3CC12` (centres undefined): the max response in experiment [11] is 0.297%; in experiment [13], -22.8%. For the same molecule, the result in experiment [12] was inactive. In addition, the Potency entry in [2], in experiment [3], in experiment [4], in experiment [9], in experiment [5] and in experiment [10] was “inactive” each time. Further, the Potency entry in experiment [6], in experiment [7] and in experiment [8] was “inactive” throughout.

As for `C=CC(=O)N1CCCN(c2cc(NCCC(=O)O)nc(-c3ccccn3)n2)CC1`, the result in [11] and in experiment [14] was inactive. Also, the max response in experiment [12] was -3.55%; in experiment [13], -29.3%. In addition, the Potency result in [2], in [3], in experiment [4], in experiment [5], in [10] and in [6] was “inactive” in each case. In experiment [8], the Potency result was “inactive”.

In the case of `COC1CCN(C(=O)c2cc(Cc3n[nH]c(=O)c4ccccc34)ccc2F)CC1`, the max response in experiment [11] was 1.07%; in experiment [12] it was -17.5%; in [13], -21.2%. In addition, the Potency entry in experiment [2], in [3], in experiment [4], in [9], in experiment [5] and in experiment [10] was “inactive” each time. Further, the Potency result in experiment [6], in experiment [7] and in experiment [8] was “inactive” in each case.

As for `COc1cc2ncnc(Nc3cccc(I)c3)c2cc1OC`, the results for the Potency in experiment [11] and in experiment [12] were 4.61 µM (active) and 9.2 µM (active), respectively. Also, the molecule was classed as inactive in [13]. Besides, the Potency result in experiment [15], in experiment [2], in [4], in [9], in [10] and in experiment [6] was “inactive” each time. The Potency result in experiment [7] and in [8] was “inactive” each time.
